Source: PubChem BioAssay AID1159580 (chemical genetic matrix, 2015)
Values joined by “and” are separate entries in the source; they are usually repeats but may differ in a detail not shown here. Equal entries are not always repeated. The campaign covered roughly 5,500 compounds. About 2,000 (36%) were called active. Inconclusive results (about 18%) are left out. Cut-off read from the data, not from the text of the source: active = normalized growth mostly below about 0.91 (no sharp cut-off); inconclusive = no clear call, values can overlap the other calls; inactive = mostly above about 0.92. Some of the results follow.

Experiment: chemical genetic growth profiling, strain panel (AID 1159580);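 note: tested at 20 µM; growth read once vehicle control cultures reached saturation at 30 °C; 1 = growth at the plate median or of vehicle wells; lower values mean less growth of the strain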
Conditions: S. cerevisiae deletion strains, growth OD

Measured: normalized growth

Cc1cc(O)c(C)c(O)c1C(=O)O
inactive: locus YAL021C, strain ccr4, hits give low values 0.989 | locus YAL026C, strain drs2, hits give low values 0.979 | locus YAL030W, strain snc1, hits give low values 0.999 | locus YBL061C, strain skt5, hits give low values 0.989 | locus YBR009C, strain hhf1, hits give low values 0.97 | locus YBR021W, strain FUR4, hits give low values 0.986 | locus YBR023C, strain chs3, hits give low values 0.981 | locus YBR171W, strain sec66, hits give low values 0.99 | locus YBR229C, strain ROT2, hits give low values 0.993 | locus YBR231C, strain swc5, hits give low values 0.992 | locus YBR279W, strain paf1, hits give low values 0.984 | locus YCL011C, strain gbp2, hits give low values 0.991 | locus YCL016C, strain dcc1, hits give low values 0.99 | locus YCL029C, strain bik1, hits give low values 0.976 | locus YCL061C, strain MRC1, hits give low values 1.01 | locus YCL069W, strain vba3, hits give low values 0.995 | locus YCR088W, strain abp1, hits give low values 0.988 | locus YDL005C, strain med2, hits give low values 0.984 | locus YDL035C, strain GPR1, hits give low values 1.03 | locus YDL040C, strain nat1, hits give low values 0.99 | locus YDL074C, strain BRE1, hits give low values 1.06 | locus YDL101C, strain DUN1, hits give low values 0.986 | locus YDL134C, strain PPH21, hits give low values 0.978 | locus YDL185W, strain tfp1, hits give low values 0.964 | locus YDL192W, strain arf1, hits give low values 0.997 | locus YDR001C, strain nth1, hits give low values 0.981 | locus YDR069C, strain doa4, hits give low values 0.956 | locus YDR101C, strain arx1, hits give low values 1.04 | locus YDR137W, strain rgp1, hits give low values 0.899 | locus YDR159W, strain sac3, hits give low values 0.983 | locus YDR162C, strain NBP2, hits give low values 1.03 | locus YDR195W, strain ref2 0.977 | locus YDR297W, strain sur2, hits give low values 0.986 | locus YDR318W, strain mcm21, hits give low values 0.979 | locus YDR334W, strain swr1, hits give low values 0.975 | locus YDR335W, strain msn5, hits give low values 0.985 | locus YDR388W, hits give low values 1 | locus YDR392W, strain spt3, hits give low values 0.931 | locus YDR502C, strain sam2, hits give low values 0.98 | locus YEL003W, strain gim4, hits give low values 0.978 | locus YEL037C, strain rad23, hits give low values 0.976 | locus YEL061C, strain CIN8 (second series), hits give low values 0.979 | locus YEL061C, strain CIN8, hits give low values 1 | locus YER015W, strain faa2, hits give low values 0.987 | locus YER016W, strain bim1, hits give low values 0.991 | locus YER110C, hits give low values 0.984 | locus YER111C, strain swi4, hits give low values 0.985 | locus YER155C, strain BEM2 (second series), hits give low values 0.968 | locus YER155C, strain BEM2, hits give low values 0.988 | locus YER167W, strain BCK2, hits give low values 1.01 | locus YFR010W, strain ubp6, hits give low values 0.975 | locus YGL078C, strain dbp3, hits give low values 0.95 | locus YGL086W, strain mad1, hits give low values 0.997 | locus YGL167C, strain pmr1, hits give low values 0.974 | locus YGL173C, strain kem1, hits give low values 0.984 | locus YGL227W, strain vid30, hits give low values 0.995 | locus YGL240W, strain doc1, hits give low values 0.906 | locus YGL248W, strain PDE1, hits give low values 0.978 | locus YGL253W, strain hxk2, hits give low values 0.993 | locus YGR078C, strain PAC10, hits give low values 0.976 | locus YGR135W, strain pre9, hits give low values 0.925 | locus YGR252W, strain gcn5, hits give low values 0.926 | locus YHR013C, strain ard1, hits give low values 0.954 | locus YHR027C, strain rpn1, hits give low values 0.997 | locus YHR030C, strain SLT2, hits give low values 1.04 | locus YHR079C, strain IRE1 (second series), hits give low values 0.993 | locus YHR079C, strain IRE1, hits give low values 1.02 | locus YHR094C, strain hxt1, hits give low values 0.981 | locus YHR129C, strain ARP1, hits give low values 1.01 | locus YHR142W, strain chs7, hits give low values 1.02 | locus YHR200W, strain rpn10, hits give low values 0.96 | locus YIL066C, strain RNR3, hits give low values 1.01 | locus YIL073C, strain SPO22, hits give low values 0.806 | locus YIL125W, strain kgd1, hits give low values 1 | locus YIR030C, strain dcg1, hits give low values 0.989 | locus YJL092W, strain hpr5, hits give low values 1 | locus YJL095W, strain BCK1 (second series), hits give low values 1 | locus YJL095W, strain BCK1, hits give low values 0.988 and 1.05 | locus YJL115W, strain asf1, hits give low values 0.983 | locus YJL129C, strain trk1, hits give low values 0.995 | locus YJL134W, strain LCB3, hits give low values 1 | locus YJL154C, strain vps35, hits give low values 0.986 | locus YJL164C, strain tpk1, hits give low values 1.01 | locus YJL166W, strain qcr8, hits give low values 0.961 | locus YJL168C, strain set2, hits give low values 0.982 | locus YJL187C, strain SWE1 (second series), hits give low values 0.985 | locus YJL187C, strain SWE1, hits give low values 0.992
